In the library only some 2.5% were active in any assay of this set; here they are far more common.
LGR2 inh – blocks bursicon-induced cAMP signaling via Drosophila LGR2; HEK293 LGR2, CRE-luciferase, bursicon-stimulated, 4 h; hit rate 0.35% among 380,000; inhibition, % at 9.99 µM;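 active means drop in luminescence signal, shown as inhibition above about 50% in the replicate tests, limit read from the data, passing the limit was not always enough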;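 further: agonist challenge used bursicon conditioned medium at about half maximal strength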
LMP1 NFkB inh – reduces LMP1-driven NF-kappaB luciferase signal; LMP1-induced NF-kappaB luciferase reporter cells, luminescence; inhibition, % at 12.5 µM; hit rate 0.69% among 350,000; AID 504558; in the data active means inhibition above about 41%
TWEAK Fn14 block – blocks TWEAK-Fn14 interaction in a reporter cell assay. TWEAK-stimulated Fn14 reporter cells, luciferase luminescence, 8 h. inhibition, % at 10 µM. hit rate 2% among 360,000. AID 1159606; in the data active means inhibition above about 50%
TROY signal inh – inhibitors of TROY-dependent NF-kB signaling. inhibition, % at 10 µM. hit rate 0.98% among 360,000. Q293 LMP1-TROYcd NF-kB luciferase reporter, 4 h;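 active means compounds whose plate-normalised and pattern-corrected inhibition of the luciferase reporter signal at the single screening dose is 50% or more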
EWS-Fli inh – EWS/Fli transcriptional activity inhibition; inhibition, % at 12.6 µM; hit rate 0.67% among 350,000; A673 NR0B1-luciferase reporter, viability-normalised; AID 651661;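 active means mean inhibition of at least 50% after viability correction, with every replicate also passing that limit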;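 further: firefly luciferase signal divided by Alamar Blue viability fluorescence both relative to DMSO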
A number is an active result; n = inactive; u = inconclusive; x = no result given.

SMILES	LGR2 inh	LMP1 NFkB inh	TWEAK Fn14 block	TROY signal inh	EWS-Fli inh
COc1ccc(-c2ccc3c(c2)S(=O)(=O)c2cccc(C(=O)NCc4cc(C)oc4C(F)(F)F)c2C3=O)cc1OC	x	86	n	n	x
Cn1nnnc1Sc1ncnc2scc(-c3ccc(F)cc3)c12	x	71	57	n	x
CCC1=Nc2cc(C(=O)NCC3CCCO3)ccc2Sc2ccc(Cl)cc21 (stereo not given)	n	n	n	n	57
C/C(=N\NC(=S)NC1CCCCC1)c1ccccc1	n	n	n	54	x
Nc1ccc(C23CC4CC(CC(O)(C4)C2)C3)cc1	x	n	76	74	x
O=S(=O)(Nc1ccc(O)c2ccccc12)c1cccs1	n	n	82	n	n
O=C(O)c1cccc(S(=O)(=O)Nc2ccc(OCc3ccccc3)cc2)c1	n	n	n	n	n
COc1ccc(-n2c(Cc3cccn3C)nnc2SCC(=O)Nc2cc(Cl)ccc2OC)cc1	n	n	62	n	n
N#Cc1c(F)cccc1N1CCOCC1	x	n	87	x	x
Cc1ccc(NC(=O)c2cccc(S(=O)(=O)N(C)c3ccccc3)c2)cc1S(=O)(=O)N1CCOCC1	n	n	54	n	x
CCCCCC(NC(=O)C1CCN(C(=O)[C@@H](NS(=O)(=O)c2ccc(C)cc2)C(C)C)CC1)C(=O)O (stereo not given in full)	n	n	n	n	n
C[C@H](CO)N1C[C@H](C)[C@H](CN(C)C)Oc2ncc(-c3cccnc3)cc2C1=O	n	x	x	x	n
O=C(C[C@H]1CC[C@@H](NC(=O)C2CCOCC2)[C@H](CO)O1)NCc1ccccc1Cl	n	x	x	x	n
Oc1ccccc1N=N/C(=N/Nc1ccccc1O)c1ccccc1	x	n	n	n	n
Cc1cc(NCCNC2=CC(=O)CCC2)nc2ccccc12	x	n	73	n	x
O=C(O)c1ccccc1NS(=O)(=O)c1ccc(NN=Cc2ccccc2F)c([N+](=O)[O-])c1	n	n	n	n	n
C[C@H](CO)N1C[C@H](C)[C@@H](CN(C)C(=O)Nc2cccc3ccccc23)OCCCC[C@H](C)Oc2ccc(NS(=O)(=O)c3cccs3)cc2C1=O	n	x	x	x	n
O=[N+]([O-])c1ccc(O)c2cccnc12	x	n	n	n	n
Cc1c(C(=O)N(C)C)sc2nc(-c3ccccn3)[nH]c(=O)c12	x	n	n	n	x
OC[C@@H]1CN(Cc2ccc(F)cc2)C[C@H](n2cnc3c(Nc4ccccc4)ncnc32)O1	n	x	n	n	n
Cn1cnnc1SCC(=O)n1c2ccccc2c2ccccc21	x	46	n	n	x
CS(=O)(=O)Nc1ccc(C2=NN(S(C)(=O)=O)C(c3ccccc3)C2)cc1 (stereo not given)	n	66	n	n	n
CSc1nsc(N/N=C/c2ccc3c(c2)OCO3)c1C#N	n	n	n	n	n
O=C(/C=C/Nc1ccccc1F)c1cccs1	80	n	64	n	x
Cc1cccc(S(=O)(=O)N2C[C@@H]3[C@H](c4ccccc42)[C@H](CO)N3CC2CCCC2)c1	n	x	x	x	n
SMILES	LGR2 inh	LMP1 NFkB inh	TWEAK Fn14 block	TROY signal inh	EWS-Fli inh
Cc1cnc(C=NNC(N)=S)c2cccc(N)c12	n	n	n	n	n
CCC(=O)N1C[C@H](O)COC[C@@H]2O[C@H](CC(=O)NCc3cc(F)cc(F)c3)CC[C@H]21	n	x	x	x	n
Cc1nc2cc(NC(=O)N3c4ccccc4CC3C)ccc2n1C (stereo not given)	n	n	57.3	n	n
C[C@@H]1CN([C@H](C)CO)C(=O)c2cc(NC(=O)CCN3CCOCC3)ccc2O[C@@H]1CN(C)Cc1ccc2c(c1)OCO2	n	x	x	x	n
COc1ccc(C(=O)Nc2ccc(SC(F)F)cc2)cc1	n	n	n	n	x
CCOC(=O)C(=Cc1ccc(Br)cc1)C(=O)OCC	n	n	59.5	n	u
CCCCCCCCCCCCCCCC[n+]1cccc2ccccc21	n	n	72	54	89
C=COC(=O)CSc1nc(-c2cccs2)ccc1C#N	n	n	n	n	n
O=C(Nc1ccccc1)N[C@@H]1CC[C@@H](CCNS(=O)(=O)c2ccccc2F)O[C@H]1CO	n	x	x	x	n
COc1ccc(Br)cc1C(=O)Nc1ccc(Cc2ccncc2)cc1	x	n	n	n	x
Cc1ccc(S(=O)(=O)N(C)C[C@H]2Oc3ccc(NC(=O)Nc4ccc5c(c4)OCO5)cc3CC(=O)N([C@H](C)CO)C[C@@H]2C)cc1	n	x	x	x	n
COCC(=O)N1C[C@@H]2[C@H](c3ccccc31)[C@H](CO)N2C(=O)C1CCCC1	n	x	x	x	n
O=C(c1cccnc1)N1C[C@H]2[C@@H](c3ccccc31)[C@@H](CO)N2C(=O)C1CCOCC1	n	x	x	x	n
S=C(Nc1ccccc1)Nc1ccccn1	n	n	n	n	n
O=C(Nc1ccccc1)C(=O)Nc1ccccn1	65	n	62	n	x
O=C(/C=C/Nc1ccc(F)cc1F)c1ccco1	u	n	73	n	65
O=c1cc(/C=C/c2ccccc2)oc2c1ccc1ccccc12	n	n	64	n	x
Cc1occc1C(=O)Nc1nnc(C(F)(F)F)s1	n	n	n	n	x
COc1ccc(S(=O)(=O)Oc2ccc3ccccc3c2)cc1	n	n	n	n	n
Oc1nc(Nc2cccc(Cl)c2)sc1/C=C1\C=Nc2ccccc21	n	n	53	83	n
Cc1ccccc1NC(=O)c1cccc(NC(=O)c2ccco2)c1	n	n	n	n	n
c1ccc2c(C3=NNC(=NC4CC4)SC3)c[nH]c2c1	58	n	78	n	x
CC(C)(C)NC(=O)CSc1nc2ccc(NC(=O)CSc3nnnn3Cc3ccccc3)cc2s1	x	n	73	50	x
O=C([C@@H]1[C@@H](CO)[C@@H]2Cn3c(ccc(C4=CCCCC4)c3=O)[C@@H]2N1Cc1nccs1)N1CCOCC1	n	x	x	x	n
C[C@@H]1CCCCO[C@H](CN(C)C(=O)Nc2cccc3ccccc23)[C@H](C)CN([C@@H](C)CO)C(=O)c2cc(N(C)C)ccc2O1	n	x	x	x	n

Screens deposited in PubChem by several laboratories.
